“And” between values parts separate entries of the source, which are not always exact repeats. Equal entries are not always repeated. About 40 (0.2%) of roughly 16,000 compounds were called active. Roughly 1% stayed inconclusive and do not appear here. The full list was thinned out, with actives kept by preference. Some compounds were tested as several samples or in several runs, with calls that do not always agree. Unmarked numbers belong to inactive results. The call rests on the fitted dose curve; in most records, active means well fitted activation curve with a large enough effect; inconclusive means small, poorly fitted or top-dose-only effect, or another doubt; inactive means no such curve, though single readings can be large or run the other way.
Molecular target: Rap guanine nucleotide exchange factor 4 (Homo sapiens) (UniProt Q8WZA2)
Assay: Validation qHTS for agonist of cAMP-regulated guanine nucleotide exchange factor 4 (EPAC2);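 on activation: exchange makes BODIPY-GDP fluorescence drop when released from Rap1B; series mostly up to about 150 µM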
Settings: EPAC2 Rap1B BODIPY-GDP exchange, fluorescence; activation: hits give high values
Summary of the method: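 Signal normalized against 6.5 mM cAMP as agonist control. Mix of EPAC2 (100 nM), RAP1B-BODIPY-GDP (250 nM) and GDP (50 uM) was read kinetically at 480/540 nm, every 5 min over 30 min, after 5 min room-temperature incubation with compound.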
On the % scale 0 is the no-effect control and ±100 the full control effect; potency means the concentration at half of the fitted maximal effect.

Rap guanine nucleotide exchange factor 4 (Homo sapiens), sequence (Q8WZA2 whole entry, looked up): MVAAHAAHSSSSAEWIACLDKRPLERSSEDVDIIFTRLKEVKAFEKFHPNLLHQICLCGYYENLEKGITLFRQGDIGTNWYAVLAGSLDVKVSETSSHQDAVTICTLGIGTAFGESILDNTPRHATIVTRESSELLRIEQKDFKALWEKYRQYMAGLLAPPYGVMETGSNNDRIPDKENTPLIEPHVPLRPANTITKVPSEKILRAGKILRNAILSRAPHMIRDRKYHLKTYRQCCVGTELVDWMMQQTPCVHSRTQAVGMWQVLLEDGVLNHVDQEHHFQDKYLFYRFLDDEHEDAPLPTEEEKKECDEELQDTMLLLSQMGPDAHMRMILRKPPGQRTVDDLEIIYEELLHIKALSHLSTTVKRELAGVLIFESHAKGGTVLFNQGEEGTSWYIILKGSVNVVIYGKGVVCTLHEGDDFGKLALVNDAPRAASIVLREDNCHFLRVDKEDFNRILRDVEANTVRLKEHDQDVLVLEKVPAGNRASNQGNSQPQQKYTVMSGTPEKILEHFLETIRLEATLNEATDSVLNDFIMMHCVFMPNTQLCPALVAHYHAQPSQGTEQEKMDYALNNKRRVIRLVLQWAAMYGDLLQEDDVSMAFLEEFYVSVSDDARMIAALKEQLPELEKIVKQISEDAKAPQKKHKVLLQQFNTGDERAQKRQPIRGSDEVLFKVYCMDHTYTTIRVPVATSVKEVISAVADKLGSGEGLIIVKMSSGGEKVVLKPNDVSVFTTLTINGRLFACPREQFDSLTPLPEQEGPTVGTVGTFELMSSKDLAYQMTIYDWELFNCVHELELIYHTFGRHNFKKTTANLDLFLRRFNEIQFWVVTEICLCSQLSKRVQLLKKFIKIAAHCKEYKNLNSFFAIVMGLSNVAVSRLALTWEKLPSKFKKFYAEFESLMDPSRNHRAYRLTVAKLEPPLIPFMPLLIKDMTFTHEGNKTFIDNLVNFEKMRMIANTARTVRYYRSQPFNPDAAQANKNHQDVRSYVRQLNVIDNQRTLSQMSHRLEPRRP

Going from `Cc1cc(C)n2nc(C(=O)NCC3Cc4cccc(-c5ccc(S(C)(=O)=O)cc5)c4O3)cc2n1` (stereo not given) to `COC(=O)c1ccccc1C(=O)NCC1Cc2cc(-c3nc(C)cnc3C)ccc2O1` (stereo not given), the activation falls from 2.37% to -20.8%.

Going from `O=c1oc2c(O)c(O)cc3c(=O)oc4c(O)c(O)cc1c4c23` to `COc1c(O)cc2c(=O)oc3c(OC)c(O)cc4c(=O)oc1c2c34`, the activation falls from 0.203% to -13.8%.

Going from `Cc1cc(=O)oc2c(O)c(O)ccc12` to `[C-]#[N+]c1cc(-c2ccncc2)c(C)[nH]c1=O`, the activation rises from -5.12% to -4.45%.

First: CN(C)c1ccc(/C=C/c2ccc3cc(N(C)C)ccc3n2)cc1
Second: CN(C)c1ccc(/C=C/c2ccnc3ccccc23)cc1Cl
The activation of the first is higher: 0.661% for the first, -5.92% for the second.

First: COc1ccccc1-c1nccc(NCc2ccccc2)n1
Second: COc1ccccc1-c1nccc(NCc2cccc(C)c2)n1
The activation of the first is higher: -0.806% for the first, -13.6% for the second.

Compared with `OC1CCN(Cc2ccc3c(c2)CN(Cc2ccc(Oc4ncccn4)cc2)CCO3)CC1`, `OC(c1ccc2c(c1)CN(Cc1cccn1-c1ncccn1)CCO2)C1CCCCC1` (stereo not given) is lower in activation: -1.28% for the first, -21.5% for the second.

First: CC(=O)OCC1=C(C(=O)O)N2C(=O)C(NC(=O)CSc3ccncc3)[C@@H]2SC1 (stereo not given in full)
Second: COC(=O)C1[C@H]2SC(C)(C)C(C(=O)OC)N2C(=O)N1Cc1ccccc1 (stereo not given in full)
The activation of the first is higher: -16.2% for the first, -17.5% for the second.

Compared with `O=C(NCc1nnc2n1CCN(C(=O)c1cccc(Cl)c1)CC2)C1CC1`, `CC(C)(CNC(=O)c1cnn(-c2nccc(-c3ccccc3F)n2)c1C1CC1)N1CCOCC1` is lower in activation: -2.97% for the first, -17.8% for the second.

Compared with `CC(=O)OCC(=O)[C@@]1(O)CCC2C3CC(C)C4=CC(=O)C=CC4(C)C3C(O)CC21C` (stereo not given in full), `C[C@]12CCC(=O)C=C1CCC1C3CC[C@](O)(C(=O)CO)[C@@]3(C)CC3OC312` (stereo not given in full) is higher in activation: -21.4% for the first, -18.8% for the second.

Compared with `Cc1cnc(SCCN2CCOCC2)nc1C1CCCN(C(=O)c2cccc3c(C)c(C)[nH]c23)C1` (stereo not given), `Cc1oc(-c2ccccc2NC(=O)C2CCCO2)nc1CNC(=O)c1[nH]c2c(C)ccc(C)c2c1C` (stereo not given) is higher in activation: -5.56% for the first, 8.6% for the second.

Going from `CC(=O)NCC(=O)NCC1Cc2cc(C)cc(-c3ccccn3)c2O1` (stereo not given) to `Cc1cc2c(c(-c3cnccn3)c1)OC(CNC(=O)c1cc(Cl)ccc1F)C2` (stereo not given), the activation rises from 0.493% to 5.25%.

Going from `CN(CCO)C(=O)c1cn(C2CCCN(Cc3ccc(C(F)(F)F)cc3)C2)nn1` (stereo not given) to `N#Cc1ccc(CN2CC[C@@]3(CCCN(C(=O)c4ccco4)C3)C2)cc1`, the activation rises from -15.8% to -12.3%.

Compared with `COCCn1c(=O)c(-c2ccc(F)cc2)nc2cnc(Nc3cccc(OC)c3)nc21`, `COc1cccc(Nc2ncc3nc(C)c(=O)n(-c4ccccc4)c3n2)c1` is lower in activation: 6.42% for the first, -17% for the second.

Going from `C[C@@H](N)CCCP(=O)(O)O` to `COC(=O)CC[C@H](N)C(=O)O`, the activation falls from -1.34% to -14%.

First: CC(C)CN1CCC2(CC1)CCN(C(=O)c1ccco1)CC2
Second: COCC(=O)N1CCC[C@@]2(CCN(c3ccccn3)C2)C1
The activation of the first is lower: -7.83% for the first, -5.3% for the second.

Going from `CC(N)(COP(=O)(O)O)C(=O)O` (stereo not given) to `COC(=O)C1N[C@@H]([C@@H](NC(=O)COc2ccccc2)C(=O)Nc2ccc(OC)cc2)SC1(C)C` (stereo not given in full), the activation falls from 4.78% to -24.1%.

Going from `CC(C)C[C@@H](CSc1ccccc1)N1CCN(C)CCC1=O` to `O=C1CCNCCN1[C@H](CO)c1ccccc1`, the activation falls from -9.44% to -16.1%.

First: Cc1noc(C)c1-c1nccc(NC2CC2)n1
Second: COc1ccc2[nH]cc(CCNc3nc(-c4c(C)noc4C)nc4ccccc34)c2c1
The activation of the first is lower: -2.86% for the first, 6.86% for the second.

First: CC(C)CCCC(C)C1CCC2C3C(=O)C=C4CC(O)CC[C@@]4(C)C3CC[C@@]12C (stereo not given in full)
Second: CC(C)c1c(O)ccc2c1CCC1[C@@](C)(C=O)CCC[C@@]21C (stereo not given in full)
The activation of the first is lower: -16% for the first, 22.5% for the second.

First: CCCCCCCCCC[n+]1ccc(/C=C/c2c[nH]c3ccccc23)c2ccccc21
Second: CCCCCCCCCCCCCCCCCCN(CCCCCCCCCCCCCCCCCC)c1ccc(/C=C/c2ccnc3ccccc23)cc1
The activation of the first is higher: -5.9% for the first, -21.8% for the second.

Compared with `COc1cccc(Nc2ncc3nc(C)c(=O)n(C[C@H]4CCCO4)c3n2)c1`, `COc1ccc(-n2c(=O)c(-c3cccs3)nc3cnc(Nc4ccccc4)nc32)cc1` is higher in activation: -13.4% for the first, -5.89% for the second.

Compared with `Cc1cccc(N(C)C(=S)Oc2ccc3c(c2)CCC3)c1`, `CN(C)c1ncnc2ccc(-c3cccc(C#N)c3)cc12` is lower in activation: 13.3% for the first, -0.384% for the second.

First: OC(c1cccnc1)c1ccc2c(c1)CN(Cc1cn(-c3ccccc3)nc1-c1ccccc1)CCO2 (stereo not given)
Second: N#Cc1ccccc1-c1ccc2ncnc(NCc3ccccc3)c2c1
The activation of the first is lower: -2.05% for the first, -0.93% for the second.

Going from `O.O.O.O.O.O.O.O=S(=O)([O-])[O-].[Co+2]` to `CNS(=O)(=O)Cc1ccc2[nH]cc(CCN(C)C)c2c1`, the activation rises from -48.9% to -28%.

Compared with `CN(C)Cc1ccccc1-c1cncnc1NCc1ccccc1`, `CC(=O)NCCNc1nc(-c2ccccc2CN(C)C)nc2ccccc12` is lower in activation: -18.5% for the first, -19.9% for the second.

Going from `Cc1cc(N(C)C)cc(C)c1/C=C/c1cc[n+](C)c2ccccc12` to `CN(C)c1ccc(/C=C/c2ccnc3ccccc23)cc1[N+](=O)[O-]`, the activation rises from -16.7% to -6.84%.

First: CN1CCN(c2ncc3nc(-c4cn(C)c5ccccc45)c(=O)n(Cc4cccs4)c3n2)CC1
Second: Cc1cccc(CNc2nc(-c3ccc4c(c3)OCO4)nc3ccccc23)c1
The activation of the first is lower: -4.2% for the first, 5.64% for the second.

First: OCCN(CCO)c1ccc(/C=C/c2ccnc3ccccc23)cc1
Second: CC[C@@]1(O)C(=O)OCc2c1cc1n(c2=O)Cc2cc3c([N+](=O)[O-])cccc3nc2-1
The activation of the first is lower: -44.7% for the first, 5.92% for the second.

Going from `CN(C)CCc1c[nH]c2ccc(CS(=O)(=O)N3CCCC3)cc12` to `C[N+]1(Cc2ccccc2)CCC(C(=O)OCC2CCCC2)CC1` (stereo not given), the activation falls from -8.07% to -12.2%.

`COC(=O)C(O)C1C(C)(C)C(OC(C)=O)C2CC3=C4CC(=O)OC(c5ccoc5)[C@]4(C)CCC3[C@@]1(C)C2=O` (stereo not given in full) showed an activation of -10.7%.

In the case of `O=c1oc2c(O)c(O)cc3c(=O)oc4c(O)c(O)cc1c4c23`, the Potency is reported as 126 µM (active).
For `CCOC(=O)Nc1ccc(NCc2ccc(F)cc2)nc1N`, the Potency was 112 µM (active).
With `C/C1=C2N=C(/C=C3N=C(/C(C)=C4\[N-][C@@](C)([C@@H]5N=C1[C@](C)(CCC(=O)NCC(C)OP(=O)(O)O[C@H]1[C@@H](O)[C@@H](n6cnc7cc(C)c(C)cc76)O[C@@H]1CO)[C@H]5CC(N)=O)[C@@](C)(CC(N)=O)[C@@H]4CCC(N)=O)[C@@](C)(CC(N)=O)[C@@H]\3CCC(N)=O)C(C)(C)[C@@H]/2CCC(N)=O.CC(=O)O.[Co]` (stereo not given in full) the Potency was 56.2 µM (active).
In the case of `Nc1cc(-c2ccncc2)c[nH]c1=O`, the Potency is reported as 100 µM (active).
`Cc1cc(/C=C/c2ccnc3ccccc23)ccc1N(C)C` was tested, and the Potency was 50.1 µM (active).
For `CCCN(CCC)c1ccc(/C=C/c2ccnc3ccccc23)cc1`, the Potency was 100 µM (active).
For `COc1cccc(Nc2ncc3nc(-c4cccs4)c(=O)n(-c4ccccc4)c3n2)c1`, the Potency was 50.1 µM (active).
With `CN(C)CCc1c[nH]c2ccc(C[C@H]3COC(=O)N3)cc12` the Potency was 126 µM (active).
For `CC[C@@]1(O)C(=O)OCc2c1cc1n(c2=O)Cc2cc3c(CN(C)C)c(O)ccc3nc2-1`, the Potency was 89.1 µM (active).

`COC(=O)C1C(O)CC[C@@H]2CN3CCc4c([nH]c5ccccc45)C3C[C@@H]12` (stereo not given in full) was tested, and the activation was -7.23% and -17.2%.
With `CC[C@@]1(O)C(=O)OCc2c1cc1n(c2=O)Cc2cc3cc(O)ccc3nc2-1` the activation was -2.34% and 12.4%.

Reference: PubChem BioAssay AID1645887 (National Center for Advancing Translational Sciences (NCATS), 2021)
